Source: article PMC4336329 (PLoS ONE, 2015)
Screen size: about 310,000 compounds; about 14,000 (4.5%) showed an effect of 50% or more. Effects have a minus sign here. Shown is part of a subset that was picked to be rich in strong results.

Biological target: human ether-à-go-go-related gene (hERG) potassium channel (human, UniProt Q12809)
Experiment: primary screen, population patch clamp on CHO cells stably expressing hERG; higher = less effect of the substance
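Also: peak tail current of the secondary pulse compared with the same well before compound.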

human ether-à-go-go-related gene (hERG) potassium channel, sequence (Q12809 whole entry, looked up): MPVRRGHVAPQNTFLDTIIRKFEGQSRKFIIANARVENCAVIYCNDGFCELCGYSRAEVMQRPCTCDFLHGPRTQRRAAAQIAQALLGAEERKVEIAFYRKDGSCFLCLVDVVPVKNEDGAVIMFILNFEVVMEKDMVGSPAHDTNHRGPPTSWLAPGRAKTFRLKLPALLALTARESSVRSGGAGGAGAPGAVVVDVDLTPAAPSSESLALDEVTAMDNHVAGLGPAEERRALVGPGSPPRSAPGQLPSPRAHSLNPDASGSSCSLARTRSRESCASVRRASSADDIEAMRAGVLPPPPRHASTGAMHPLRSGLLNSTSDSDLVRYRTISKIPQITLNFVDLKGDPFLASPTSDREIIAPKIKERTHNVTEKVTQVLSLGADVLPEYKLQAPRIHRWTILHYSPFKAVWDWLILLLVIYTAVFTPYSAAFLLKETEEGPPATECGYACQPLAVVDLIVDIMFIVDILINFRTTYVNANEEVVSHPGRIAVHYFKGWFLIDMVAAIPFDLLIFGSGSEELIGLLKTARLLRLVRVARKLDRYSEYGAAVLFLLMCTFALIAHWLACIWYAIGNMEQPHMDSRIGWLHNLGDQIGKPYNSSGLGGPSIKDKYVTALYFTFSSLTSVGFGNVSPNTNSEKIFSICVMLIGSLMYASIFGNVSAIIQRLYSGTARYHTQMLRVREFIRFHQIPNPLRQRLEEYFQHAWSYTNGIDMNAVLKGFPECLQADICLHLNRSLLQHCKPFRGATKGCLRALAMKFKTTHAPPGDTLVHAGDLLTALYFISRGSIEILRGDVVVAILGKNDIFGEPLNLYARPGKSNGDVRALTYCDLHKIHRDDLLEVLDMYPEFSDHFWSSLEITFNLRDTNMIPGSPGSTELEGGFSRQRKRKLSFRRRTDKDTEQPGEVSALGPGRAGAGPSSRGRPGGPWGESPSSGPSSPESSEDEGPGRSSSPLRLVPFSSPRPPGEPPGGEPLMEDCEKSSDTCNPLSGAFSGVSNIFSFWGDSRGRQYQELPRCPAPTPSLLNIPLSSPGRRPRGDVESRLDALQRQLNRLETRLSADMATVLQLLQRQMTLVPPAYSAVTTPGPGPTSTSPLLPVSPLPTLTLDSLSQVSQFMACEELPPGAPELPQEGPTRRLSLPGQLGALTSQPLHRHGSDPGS

Row | Compound | hERG current change (%, negative = inhibition) at 10uM
1 | O=[N+]([O-])c1ccc(N2CCCCC2)cc1 | -16.5%
2 | CCC(C)(C)c1ccc(OCC(=O)Nc2ccncc2)cc1 | -16%
3 | Cc1ccc2cccc(Oc3ncnc4sc(C)c(C)c34)c2n1 | 15.3%
4 | O=C(NCc1ccccn1)c1cn(-c2ccccc2)nc1-c1ccc(Cl)cc1 | -1.67%
5 | Cc1ccccc1C(=O)OC1CCN(C)CC1.Cl | 6.06%
6 | Cc1c(CCOC(=O)c2ccccc2)sc[n+]1Cc1ccccc1.[Cl-] | -32.7%
7 | CCc1cc2c(=O)nc3n(c2s1)Cc1ccccc1/C3=C(/O)c1ccc(F)cc1 | -3.7%
8 | COc1ccc(N2CCN(C(CNC(=O)C(=O)NC3CC3)c3ccco3)CC2)cc1 (stereo not drawn) | 13.6%
9 | Cc1cc(C)n(-c2ccc(S(=O)(=O)N3CCOCC3)cc2[N+](=O)[O-])n1 | -10.9%
10 | N#Cc1ccc(NC(=O)COC(=O)CCNS(=O)(=O)c2ccccc2)cc1 | -34.4%
11 | COC(=O)c1ccc(NC(=O)CCN2CCN(CCC(=O)Nc3ccc(C(=O)OC)cc3)CC2)cc1 | -15.4%
12 | COc1cc(/C=N/NC(=O)Cc2ccccc2)cc([N+](=O)[O-])c1O | 10%
13 | CC(C)c1ccc(C(O)c2cnc(C(C)C)n2C)cc1 (stereo not drawn) | -27.5%
14 | CCN(CC(=O)Nc1ccccc1OC)C(=O)c1ccc(N(C)S(=O)(=O)c2ccc(C)cc2)cc1 | -62.2%
15 | Cc1ccccc1-c1nc(CN2CCCC(C(=O)NCc3cccnc3)C2)c(C)o1 (stereo not drawn) | -64%
16 | O=C(COC(=O)c1ccccc1F)Nc1cccnc1Cl | -2.16%
17 | Cc1ccc(C)c(N2CCN(C(=O)CCCCn3c(=O)[nH]c4ccccc4c3=O)CC2)c1 | -25.2%
18 | Clc1ccc(C(c2nnnn2CCc2ccccc2)N2CCSCC2)cc1 (stereo not drawn) | 0.814%
19 | COc1cc(NS(C)(=O)=O)c(OC)cc1NC(=O)c1ccccc1 | -9.96%
20 | Cc1ccc(-c2nc(CSCC(=O)NCc3cccnc3)c(C)o2)cc1 | -15.3%
21 | Cl.Fc1ccccc1COc1ccc(Br)cc1CNCc1cccnc1 | -70.2%

Row | Compound | hERG current change (%, negative = inhibition) at 10uM
22 | COC(=O)c1cn(C)c2ccc(S(=O)(=O)N3CC(C)CC(C)C3)cc2c1=O (stereo not drawn) | -5.76%
23 | Cc1c(C(=O)NC2CCCCC2)sc2ncnc(N3CCN(c4ccccc4)CC3)c12 | 13.7%
24 | CCN(c1ccccc1)S(=O)(=O)c1ccc(NN)nc1 | -12.2%
25 | Cc1cc2c(cc1C)C(=O)NC(C)(C)C2 | 8.73%
26 | CCC1CCCCN1CCCNC(=O)c1cc2c(Cl)nc3ccccc3c2s1 (stereo not drawn) | -76.6%
27 | COc1ccc(C[C@@H]2CN3C(=NC[C@@H]3C)N2C[C@H](C)NC(=O)c2ccc(C)c(Br)c2)cc1 | -74.8%
28 | CC1CCN(CCC(=O)Nc2ccccc2)CC1 | -10.1%
29 | Cl.O.O=C(c1ccc(F)cc1)C1CCN(CCn2c(=S)[nH]c3ccccc3c2=O)CC1 | -68.9%
30 | COc1ccc(NC(=S)N2CCN(Cc3ccccc3)CC2)c(OC)c1 | -5.79%
31 | CCn1c(C)nnc1SCC(=O)Nc1ccc(C(C)=O)cc1 | 11.5%
32 | CCNC(=O)COc1ccc(/C=C2\COc3ccccc3C2=O)cc1OC | -71.8%
33 | CC1CC(C)CN(C(=O)COC(=O)c2ccc3c(c2)C(=O)N(Cc2ccco2)C3=O)C1 (stereo not drawn) | -68.7%
34 | O=C(CCC(=O)N1CCOc2ccc(Cl)cc21)NCCCN1CCN(c2ccccc2F)CC1 | -66.5%
35 | CC(=O)N1c2ccc(N=Cc3cc(Br)cc(Br)c3O)cc2CC1C (stereo not drawn) | 2.6%
36 | CN(CCO)c1nc(N)c2c(N)nc3c(c2c1C#N)CC(=O)N3Cc1cccs1 | -29.6%
37 | O=C(CO/N=C/c1ccc(OC(F)F)cc1)NC1CCCCC1 | -8.59%
38 | CCc1ccc(C(=O)N2CCN(c3ccc(NC(=O)c4cccnc4)cc3)CC2)cc1 | -71.3%
39 | Cc1ccc(C)c(N2CCN(C(=O)CCC(=O)N3CCOc4ccc(Cl)cc43)CC2)c1 | -18.9%
40 | C/C(N)=C(/C#N)C(=O)COC(=O)C1CCC(C(C)(C)C)CC1 (stereo not drawn) | -7.3%
41 | CCCN(C(=O)c1cnccn1)c1c(N)n(Cc2ccccc2)c(=O)[nH]c1=O | 0.0848%
42 | CN1CCc2ccc(NC(=O)c3ccc(C(F)(F)F)cc3)cc2C1 | -53.8%

Row | Compound | hERG current change (%, negative = inhibition) at 10uM
43 | CN1CCN(C(=O)c2cnn(-c3ccccc3)c2NC(=O)c2ccc([N+](=O)[O-])cc2)CC1 | -51.6%
44 | Cn1c(/C(C#N)=C2/CCCCCN2)nc2ccccc21 | -12.5%
45 | CCOC(=O)/C(C)=N/NC(=O)c1cccc([N+](=O)[O-])c1 | 7.04%
46 | COc1ccc(C2=NN(C(=O)CSc3nc(=O)n4cc(C)ccc4n3)C(c3ccc(C)cc3)C2)cc1 (stereo not drawn) | -16.2%
47 | Cc1ccc(S(=O)(=O)N(C)c2c(C)ccc(S(N)(=O)=O)c2C)cc1 | -10.9%
48 | CCOC(=O)c1c(NC(=O)CSc2nncn2C)sc(C)c1C | -4.02%
49 | CN(C)CCCN(C(=O)C1=COCCO1)c1nc2ccc(Br)cc2s1.Cl | -67.2%
50 | C=CCSc1nnc2nc3c(nn12)c1cc(C)ccc1n3CC=C | -55.1%
51 | Cc1cc(C)c2nc(C)cc(N/N=C/c3ccc(O)cc3)c2c1 | -33.7%
52 | Cc1ccc(CS(=O)Cc2ccc(C(=O)NCc3ccccc3)o2)cc1 (stereo not drawn) | 11%
53 | CC(C)(C)c1ccc(C(=O)c2c[nH]c(C(=O)NCCCn3ccnc3)c2)cc1 | -71.3%
54 | CN(c1ccc(F)cc1)S(=O)(=O)c1ccc2[nH]cc(C(=O)O)c(=O)c2c1 | 13.8%
55 | COc1ccc(C(=O)NNC(=O)CN2CCC(n3nnc4cc(C(F)(F)F)ccc43)CC2)cc1 | -10.4%
56 | Cc1ncc(CN2CCCC(C(=O)Nc3ccc(-c4cccc(F)c4)cc3)C2)n1C (stereo not drawn) | -69.5%
57 | C=CCNc1oc(-c2ccco2)nc1S(=O)(=O)c1ccccc1 | -4.58%
58 | O=C(NCCCN1CCOCC1)c1csc2c1CCCC2 | -7.57%
59 | CN(C)S(=O)(=O)c1ccc(C(=O)Nc2nnc(-c3cccs3)o2)cc1 | 31.7%
60 | O=C(NCc1ccccc1)c1cccc(COc2ccc(Cl)cc2)c1 | 5.77%
61 | O=C(COc1ccc(Br)cc1)Nc1ccc([N+](=O)[O-])cn1 | -19.7%
62 | CCOC(=O)c1[nH]c2ccc(OC)cc2c1NC(=O)c1ccc2c(c1)OCO2 | 17.1%
63 | Cn1c(=O)n(C)c2cc([N+](=O)[O-])c(N3CCN(C(=O)c4ccccc4Cl)CC3)cc21 | -34.4%

Row | Compound | hERG current change (%, negative = inhibition) at 10uM
64 | COc1ccc(N2CCN(c3ccc(C(=O)O)cc3[N+](=O)[O-])CC2)cc1 | 11%
65 | CCOc1ccc(NC(=O)NC(C)c2ccc3c(c2)OCO3)cc1 (stereo not drawn) | 21.3%
66 | C/C(=N\NC(=O)c1ccco1)c1cc2ccccc2o1 | -9.09%
67 | Cc1ccc(-n2nnnc2SCc2ccc(C(=O)O)cc2)cc1C | -70.7%
68 | O=C(c1ccc([N+](=O)[O-])cc1)N1CCSC1c1ccccc1 (stereo not drawn) | -39.3%
69 | COc1ccc(C)cc1NC(=O)c1ccc2c(=O)n3c(nc2c1)CCCCC3 | -42.5%
70 | O=C(CSCc1ccccc1)Nc1ccc(S(=O)(=O)N2CCOCC2)cc1 | -17.7%
71 | Cc1nc2ccc(S(=O)(=O)NC(C(=O)N3CCCC3)C(C)C)cc2s1 (stereo not drawn) | 7.12%
72 | CN1CC(=O)N(CC(=O)Nc2ccc(Cl)c(C(F)(F)F)c2)C1=O | 8.97%
73 | O=NNc1nc2ccccc2n1Cc1ccccc1 | -1.83%
74 | CCCCN(C1CCS(=O)(=O)C1)S(=O)(=O)c1ccc(OC)cc1 (stereo not drawn) | -24.5%
75 | CCOc1ccc(CNC(=S)NCc2ccc(OCC)cc2)cc1 | 15.2%
76 | CCCCCCCCCCCCCCCCn1cc[n+](C)c1.[Br-] | -18.4%
77 | COCCn1c(C(=O)N2CCCC2)cc2c1C[C@H]1CN(C(=O)c3ccccc3)[C@@](Cc3ccc(F)cc3)(C(=O)OC)[C@@H]21 | -39.3%
78 | CC1CCC(C(C)C)C(OC(=O)C[n+]2cc(-c3ccc(Cl)cc3)n3c2CCCCC3)C1.[Cl-] (stereo not drawn) | -79.4%
79 | O=C(c1cccs1)N1CCN(c2ccccc2)CC1 | -0.00412%
80 | O=C(CSc1nc(-c2ccco2)cc(C(F)(F)F)n1)N1CCSCC1 | -19.9%
81 | CCn1c(SCC(=O)Nc2ccc(OC)cc2)nnc1-c1ccco1 | -22.3%
82 | COc1ccc(NC(=O)Nc2nc3c(s2)CCCC3)cc1 | -26.8%
83 | C=CCn1c(O)c(C(C)=NCC2CCCO2)c(=O)[nH]c1=O (stereo not drawn) | -6.3%
84 | CCCCNC(=O)N(O)C1N(/N=C/c2ccccc2F)C(=S)SC1(C)C (stereo not drawn) | 16.5%
